Source: PubChem (National Center for Advancing Translational Sciences (NCATS))
The list is not random: actives were taken first. Their share in the collection is about 2.9%.
S2 tox: reduces viability in counter-screen for ATXN expression inhibitors. Potency, µM (doses to about 56.7 µM), most hits filed as cytotoxic. 400,000 tested, 0.49% active. S2 cells (HEK-293 line with an ATXN2-luciferase reporter) viability, CellTiter-Fluor protease fluorescence, 24 h; also: nearly all actives have a fitted effect of over 40% in size
A549 viability: counter-screen for Nrf2 inhibitors: cytotoxicity in A549 cells; 390,000 tested, 0.16% active; AID 504648; Potency, µM (titrated, usually from 46 µM), inactives show at the highest dose activity change, negative = cytotoxicity, most hits filed as inhibitors; A549 ARE-Fluc cells, CellTiter-Fluor viability, 18-24 h; also: % is scaled to controls: 0 for no effect and ±100 for the full control effect
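Cytotoxicity counterscreen: CellTiter-Fluor fluorescence was measured in A549 ARE_Fluc cells after 18-24 h of compound exposure in a concentration series. The subsequent BugLite luminescent read reports ARE-luciferase activity.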
Nrf2 ARE act: activates Nrf2 signaling; AREc32 ARE-luciferase reporter (MCF7-derived line), luminescence, 24 h; Potency, µM (highest dose often 46.1 µM), without a hit: at the top dose activation, hits mostly activators; AID 624171; 410,000 tested, 0.31% active; also: % of control where 0% means no effect; nearly all actives have a fitted effect of over 65% in size
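Steps: seed AREc32_Fluc cells (1000/well, 5% FBS OPTI-MEM); incubate overnight at 37 deg C; add 23 nL compound; incubate 24 hr; add Steady-Glo; hold 30 min RT; read luminescence.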
Nrf2 block: inhibitors of Nrf2 signaling | A549 ARE-Fluc reporter, luciferase luminescence, 18-24 h | Potency, µM (highest dose often 46 µM), without a hit: at the top dose activity change, negative = inhibition, most hits filed as inhibitors | 360,000 tested, 2.1% active; also: % is scaled to controls: 0 for no effect and ±100 for the full control effect; nearly all actives have a fitted effect of over 60% in size
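Cells were seeded and rested 2 h, then exposed to compounds for 18-24 h. CellTiter-Fluor was read first as a viability measure. BugLite was added 15 min before the final luminescent read of ARE-luciferase activity in A549 cells.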
ATXN2 expr inh: reduces ATXN2 reporter expression in HEK-293 cells. Potency, µM (titrated, usually from 57 µM), for inactives: top-dose activity change, negative = inhibition, actives largely listed as inhibitors. HEK-293 ATXN2-luciferase reporter, luminescence, 24 h. AID 1745845. 360,000 tested, 0.72% active; also: % is scaled to controls: 0 for no effect and ±100 for the full control effect; nearly all actives have a fitted effect of over 55% in size
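ATXN2-luciferase reporter cells (luciferase flanked by upstream and downstream ATXN2 gene portions) were treated 24 h at 37 °C with compounds at up to 57 uM. SteadyGlo luminescence gave expression; GF-AFC fluorescence gave viability.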
Starred values were filed as active, the others as inactive; [ ] = another dose, or the depositor's remark. Calls follow the shape of the dose curve; as a rule, active = well fitted curve in the direction sought with a large enough effect; inconclusive = small, poorly fitted or top-dose-only effect, or another doubt; inactive = no such curve, though single readings can be large; an effect the other way counts as inactive or inconclusive. Potency is read from the fitted curve at half-maximal effect.

`O=[N+]([O-])c1cc(-c2ccccc2)cc([N+](=O)[O-])c1O` gave S2 tox inactive, A549 viability inconclusive, Nrf2 ARE act 4%, Nrf2 block 16µM* and ATXN2 expr inh -14%.
O=C(NN/C(=N/S(=O)(=O)c1ccc(Cl)cc1)c1ccccc1)c1cccc(Cl)c1 was read as S2 tox inactive, A549 viability -1%, Nrf2 ARE act 4.5µM*, Nrf2 block inconclusive and ATXN2 expr inh 48%.
Screening C/C(=N\OCc1cccc(C(=O)O)c1)c1ccc(Cl)cc1 returned S2 tox inactive, A549 viability -5%, Nrf2 ARE act -1%, Nrf2 block inconclusive and ATXN2 expr inh 2.8µM*.
`CCOc1ccccc1Nc1nc2ccccc2nc1NS(=O)(=O)c1ccc(Cl)cc1` gave S2 tox inactive, A549 viability 4%, Nrf2 ARE act 0%, Nrf2 block inconclusive and ATXN2 expr inh -4%.
Screening CCc1c(C)nc2ncnn2c1N1CCC(C(=O)Nc2ccc(C)cc2)CC1 returned S2 tox inactive, A549 viability -1%[1.84 µM], Nrf2 ARE act 3%, Nrf2 block 13µM* and ATXN2 expr inh inconclusive.
Screening Cc1cc(C)c2nc(N3CCCC(C(=O)NCCN4CCOCC4)C3)sc2c1 (stereo not drawn) returned S2 tox inactive, A549 viability -1%, Nrf2 ARE act 2%, Nrf2 block inconclusive and ATXN2 expr inh 17%.
COc1cc(/C=C/C(=O)c2ccc(NS(=O)(=O)c3ccc(C)cc3)cc2)cc(OC)c1O was read as S2 tox inconclusive, A549 viability inconclusive, Nrf2 ARE act inconclusive, Nrf2 block 23µM* and ATXN2 expr inh inconclusive.
C/C(=N\Nc1ccccn1)c1ccc(N2CCOCC2)cc1 was read as S2 tox inactive, A549 viability -7%, Nrf2 ARE act 1%, Nrf2 block 37% and ATXN2 expr inh 44%.
Cc1ccc(S(=O)(=O)N(CC(=O)Nc2cccnc2)c2cccc(Br)c2)cc1 was read as S2 tox inactive, A549 viability -11%, Nrf2 ARE act 0%, Nrf2 block -19% and ATXN2 expr inh -32%.
`Cc1cc(=O)oc2cc(OCC(=O)N/N=C/c3ccccc3O)ccc12` gave S2 tox inactive, A549 viability 1%, Nrf2 ARE act 0%, Nrf2 block 9% and ATXN2 expr inh -6%.
Screening COc1ccc2c(c1)[nH]c1c(N3CCN(Cc4ccc5c(c4)OCO5)CC3)ncnc12 returned S2 tox 10µM*, A549 viability -6%, Nrf2 ARE act 0%, Nrf2 block 13µM* and ATXN2 expr inh 14µM*.
For CCOC(=O)c1oc2ccc(S(=O)(=O)Nc3ccc4c(c3)n(C)c(=O)n4C)cc2c1C the results were S2 tox inactive, A549 viability -5%, Nrf2 ARE act 8%, Nrf2 block 21µM* and ATXN2 expr inh 30%.
Screening CCCCc1c(Cc2cccc(F)c2)ncn1CCc1ccccc1OC returned S2 tox 18µM*, Nrf2 ARE act 0% and ATXN2 expr inh 14µM*.
For Cc1ccc(NC(=O)c2ccc(OCc3c(C)noc3C)cc2)cc1C the results were S2 tox inactive, A549 viability inconclusive, Nrf2 ARE act 2%, Nrf2 block 18µM* and ATXN2 expr inh -29%.
CC(C)(C)OC(=O)N1CCN(C(=O)c2cccnc2Cl)CC1 was read as S2 tox inactive, A549 viability -1%, Nrf2 ARE act 0% and Nrf2 block 7%.
For O=C(OCc1nc2ccccc2s1)c1ccc(Br)s1 the results were S2 tox inactive, A549 viability inconclusive, Nrf2 ARE act 11µM* and ATXN2 expr inh 40%.
O=C(c1ccc(COc2ccc(Cl)cc2)o1)N1CCN(Cc2ccc3c(c2)OCO3)CC1 was read as S2 tox inconclusive, A549 viability -20%, Nrf2 ARE act 3%, Nrf2 block 23µM* and ATXN2 expr inh inconclusive.
For O=C(CC1SCCNC1=O)Nc1cccc([N+](=O)[O-])c1 (stereo not drawn) the results were S2 tox inactive, A549 viability 3%, Nrf2 ARE act 3%, Nrf2 block -9% and ATXN2 expr inh -14%.
Cc1ccc(-n2ncc3c(N4CCN(Cc5ccccc5)CC4)ncnc32)cc1 was read as S2 tox inactive, A549 viability 15%, Nrf2 ARE act 6% and ATXN2 expr inh 14%.
CCOC(=O)c1ccc(CN(Cc2ccc(F)cc2)S(=O)(=O)c2ccc(F)c(C(=O)Nc3ccccc3C(F)(F)F)c2)cc1 was read as A549 viability 7% and Nrf2 ARE act 0%.
`CCOC(=O)c1cnc(Nc2nc3ccccc3o2)nc1C` gave S2 tox inactive, A549 viability -3%, Nrf2 ARE act -1% and ATXN2 expr inh 2.8µM*.
For COc1cc(SC)ccc1C(=O)OCc1nc2ccsc2c(=O)[nH]1 the results were S2 tox inactive, A549 viability 0%, Nrf2 ARE act 0%, Nrf2 block -7% and ATXN2 expr inh 17%.
`CN1c2ccccc2C(O)=C(C(=S)Nc2ccc(F)c(Cl)c2)S1(=O)=O` gave S2 tox inactive, A549 viability inconclusive, Nrf2 ARE act 3%, Nrf2 block inconclusive and ATXN2 expr inh inconclusive.
For O=C(Nc1ccc(N2CCN(Cc3ccccc3F)CC2)cc1)c1ccc([N+](=O)[O-])o1 the results were S2 tox inactive, A549 viability 16µM*, Nrf2 ARE act inconclusive, Nrf2 block 23µM* and ATXN2 expr inh -4%.
`Cc1ccc(NC(=O)c2ccccc2NS(=O)(=O)c2ccc(Cl)s2)cc1S(=O)(=O)N1CCOCC1` gave S2 tox inconclusive, A549 viability inconclusive, Nrf2 ARE act 2%, Nrf2 block 23µM* and ATXN2 expr inh inconclusive.
Screening Cc1ccc(-c2csc(NC(=O)c3cc([N+](=O)[O-])ccc3N3CCOCC3)n2)cc1 returned S2 tox inactive, A549 viability 1%, Nrf2 ARE act 0% and Nrf2 block 13%.
For COc1cccc(CNC(=O)C2Cc3cc(S(=O)(=O)N4CCCC4)ccc3N2C(C)=O)c1OC (stereo not drawn) the results were S2 tox inactive, A549 viability 0%, Nrf2 ARE act 0%, Nrf2 block -2% and ATXN2 expr inh 4%.
Screening O=C(C1CCCN(S(=O)(=O)c2ccc(Br)s2)C1)N1CCCCCC1 (stereo not drawn) returned S2 tox inactive, A549 viability 4%, Nrf2 ARE act 0% and ATXN2 expr inh -24%.
Cc1ccccc1-c1nc2cc(NC(=O)COc3ccc(F)cc3)ccc2o1 was read as S2 tox inactive, A549 viability 1%, Nrf2 ARE act 1%, Nrf2 block -5% and ATXN2 expr inh 3%.
O=C1c2ccccc2C(=O)c2c(Nc3ccc(CCO)cc3)ccc(O)c21 was read as S2 tox inactive, A549 viability inconclusive, Nrf2 ARE act 4µM* and Nrf2 block inconclusive.
COC(=O)c1onc(-c2ccccc2)c1C(=O)OC was read as S2 tox inconclusive, A549 viability -8%, Nrf2 ARE act 0%, Nrf2 block -4% and ATXN2 expr inh 2%.
